Results taken from PubChem BioAssay AID1851 (National Center for Advancing Translational Sciences (NCATS), 2009).
Several values for one entry are separate records, joined by “and”; a condition that tells them apart may be missing. Identical values can stand only once. Hit rate of the full screen: of about 16,000 compounds, about 2,600 (16%) were called active. Another 20% or so got no clear call; they are omitted. The list is a sample of the results. Unmarked numbers belong to inactive results. Calls follow the shape of the dose curve; as a rule, active = well fitted curve in the direction sought with a large enough effect; inconclusive = small, poorly fitted or top-dose-only effect, or effect the other way; inactive = no such curve, though single readings can be large or run the other way.

The molecules below were run against Cytochrome P450 2D6 (Homo sapiens) (UniProt P10635) (assay: Cytochrome panel assay with activity outcomes). Settings: recombinant CYP, pro-luciferin dealkylation, luminescence, p450-cyp2d6; series mostly up to 57.1 µM.
Chain of Cytochrome P450 2D6 (Homo sapiens) (P10635 whole entry, looked up): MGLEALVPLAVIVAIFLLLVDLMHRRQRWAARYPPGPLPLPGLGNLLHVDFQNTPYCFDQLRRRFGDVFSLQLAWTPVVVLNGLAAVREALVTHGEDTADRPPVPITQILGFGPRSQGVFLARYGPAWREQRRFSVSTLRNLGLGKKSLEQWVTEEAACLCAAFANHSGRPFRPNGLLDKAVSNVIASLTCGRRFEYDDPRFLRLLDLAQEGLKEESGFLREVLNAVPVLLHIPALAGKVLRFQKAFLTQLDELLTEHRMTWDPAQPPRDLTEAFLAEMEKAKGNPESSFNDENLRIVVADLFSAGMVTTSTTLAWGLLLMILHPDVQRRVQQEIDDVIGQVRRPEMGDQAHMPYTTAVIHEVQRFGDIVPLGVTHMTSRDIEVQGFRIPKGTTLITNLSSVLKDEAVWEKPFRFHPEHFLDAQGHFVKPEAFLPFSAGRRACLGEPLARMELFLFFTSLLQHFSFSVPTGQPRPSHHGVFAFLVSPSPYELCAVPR
% is scaled to controls: 0 for no effect and ±100 for the full control effect.

SMILES	AC50	activity, negative = inhibition
O=C1CC(=O)N(CCc2ccc(F)cc2)C(=O)N1	inactive	–
CC(C)(CNC(=O)c1ccc([N+](=O)[O-])c(Cl)c1)CNC(=O)c1ccc([N+](=O)[O-])c(Cl)c1	3.16 µM (active)	–
O=C(Nc1cc(C(=O)Nc2ccc(S(=O)(=O)O)cc2S(=O)(=O)O)cc(C(=O)Nc2ccc(S(=O)(=O)O)cc2S(=O)(=O)O)c1)Nc1cc(C(=O)Nc2ccc(S(=O)(=O)O)cc2S(=O)(=O)O)cc(C(=O)Nc2ccc(S(=O)(=O)O)cc2S(=O)(=O)O)c1	inactive	–
CCc1ccccc1NC(=O)c1nnn(CC(=O)Nc2cccc(C)c2C)c1N	inactive	–
CN1CCCN(C2C3CC4CC(C3)CC2C4)CC1 (centres undefined)	inactive	–
O=C1CCCC=C1[C@@H](O)C1CCCCC1	–	11.1% [at 11.4 µM]
Cc1ccc(S(=O)(=O)NC(=O)CSc2nc3ccccc3s2)cc1	inactive	–
O=C(O)Cc1ccc(O)c(O)c1	inactive	–
CN1CCN(/C=N/C2=C(C#N)C(c3ccccc3)C3=C(CC(C)(C)CC3=O)O2)CC1 (centres undefined)	inactive	–
CCCCOC(=O)CSCC(=O)Nc1cc(C)on1	inactive	–
CC1CC(C)CN(C/C=C/c2ccccc2[N+](=O)[O-])C1 (centres undefined)	0.631 µM (active)	–
Cc1c(-c2ccc(O)cc2)nn(-c2ccc(O)cc2)c1-c1ccc(OCCN2CCCCC2)cc1	inactive	–
C[C@@H]1O[C@H](O[C@@H]2[C@@H](Oc3cc(O)c4c(c3)O[C@H](c3ccc(O)cc3)CC4=O)O[C@@H](CO)[C@@H](O)[C@H]2O)[C@@H](O)[C@H](O)[C@@H]1O	inactive	–
N#Cc1cc2nc(O)c(O)nc2cc1[N+](=O)[O-]	inactive	–
CCc1nn(C)c(-c2n[nH]c(=S)n2N)c1Cl	inactive	–
CN(C)c1ncc2nc(-c3ccc(F)cc3)c(=O)n(Cc3ccc(F)cc3)c2n1	inactive	–
CC1=NN(c2ccccc2)C(=O)/C1=C\N1CC(C)OC(C)C1 (centres undefined)	inactive	–
Cc1ccc(N=Nc2c(O)ccc3cc(S(=O)(=O)O)ccc23)cc1	–	4.81% [at 11.4 µM]
COc1ccc(C[C@@H]2c3cc(OC)c(OC)cc3CC[N@+]2(C)CCC(=O)OCCCCCOC(=O)CC[N@@+]2(C)CCc3cc(OC)c(OC)cc3[C@H]2Cc2ccc(OC)c(OC)c2)cc1OC	inactive	–
CCCC1(C(=O)OC)C=C2C(=C(C(C)C)C(=O)C2C)CN1 (centres undefined)	inactive	–
COc1cc2ccc(=O)oc2cc1O	inactive	–
Cc1cccc(OCC(=O)N2CCC(N3CCCCCC3)CC2)c1	4.47 µM (active)	–
CC(N)=O	inactive	–

SMILES	AC50	activity, negative = inhibition
CC1(C)OC(=O)C(=CNc2cccc(O)c2)C(=O)O1	inactive	–
COC(=O)N1CCC[C@@]2(CCN(C(c3ccccc3)c3ccccc3)C2)C1	2 µM (active)	–
CC(C)[C@@H](OCc1ccccc1)[C@H](C)/C=N\O[C@@H](C)c1cn([C@H](CO)Cc2ccccc2)nn1	–	-24.2% [at 11.4 µM] and -19.2% [at 11.4 µM]
COc1cccc(C=NC=Nc2cccc(OC)c2)c1	inactive	–
COc1ccc2c(OC)c3ccoc3nc2c1OC	inactive	–
CO[C@H]1C=CO[C@]2(C)Oc3c(C)c(O)c4c(O)c(c5c(c4c3C2=O)NC2(CCN(CC(C)C)CC2)N=5)=NC(=O)C(C)=CC=C[C@@H](C)[C@@H](O)[C@@H](C)[C@@H](O)[C@@H](C)[C@@H](OC(C)=O)[C@@H]1C	inactive	–
CC(=O)O[C@]1(C(C)=O)CC[C@@H]2[C@@H]3C=C(Cl)C4=CC(=O)[C@H]5C[C@@H]5[C@]4(C)[C@H]3CC[C@]21C	inactive	–
CCCCCCCCCCn1c2c(c(=N)c3c1CCC3)CCC2	3.55 µM (active)	–
CO[C@H]1COC(=O)[C@@H](CCSC)NC(=O)C/C=C\[C@@H](C)[C@H](OC)COC(=O)[C@@H](OCc2ccccc2)/C=C\[C@@H]1C	–	-4.06% [at 11.4 µM]
O=C(Nc1ccccc1)N1CCCC2(CCNCC2)C1	inactive	–
CC(=O)c1cc(CC=C(C)C)c(O)cc1O	14.1 µM (active)	–
CCN(CC)C(=O)c1cc2cc([N+](=O)[O-])ccc2s1	inactive	–
CCc1nnc(NC(=O)CSc2ncnc3c2cnn3-c2ccc(OC)cc2)s1	inactive	–
COc1cc2c(cc1OC)C(C(=O)Nc1ccccn1)C(c1cccnc1)N(C)C2=O (centres undefined)	inactive	–
CCOC(=O)C1=C(CSc2nc3ccccc3s2)NC(=O)NC1c1cccc([N+](=O)[O-])c1 (centres undefined)	inactive	–
O=[N+]([O-])c1ccc(N/N=C\c2cccn2-c2ccccc2)nc1	4.47 µM (active)	–
Cc1[nH]nc(-c2ccc(OCc3cnn(-c4ccccc4)c3)cc2O)c1Oc1ccccc1F	11.2 µM (active)	–
Cc1cc(C)n2nc(SCc3cc(=O)oc4ccc5ccccc5c34)nc2n1	inactive	–
Cc1ccc(NC(=O)c2cc(Cl)nc3ccccc23)cc1	0.178 µM (active)	–
O=C(c1cc(C(F)(F)F)cc(C(F)(F)F)c1)N1CCC2(CC1)CCN(c1ccccn1)CC2	inactive	–
CN1CCN(c2ncc3nc(-c4ccc(F)cc4)c(=O)n(Cc4cccs4)c3n2)CC1	inactive	–
CC(=O)c1cn(CCCCCCCCCCn2cc(C(C)=O)c(=O)[nH]c2=O)c(=O)[nH]c1=O	inactive	–
C=C(CC1([C@@H](NP(=O)(c2ccccc2)c2ccccc2)[C@H]2C[C@@H]2CCN(C(=O)OCC)S(=O)(=O)c2ccc(C)cc2)CC1)c1ccccc1	inactive	–

SMILES	AC50	activity, negative = inhibition
CCNc1ncc2nc(CCc3ccccc3)c(=O)n(Cc3cccc(OC)c3)c2n1	inactive	–
Cc1nn2c(C)nc3sc4c(c3c2nc1=O)CC(C)(C)OC4	inactive	–
Cc1ccc(OCCCN2C(=O)C(=O)c3cccc(C)c32)cc1	14.1 µM (active)	–
O=C(O)CNCCc1ccccc1	–	3.94% [at 11.4 µM]
Cc1ccccc1C(=O)c1cccn1CC(=O)NCc1ccco1	inactive	–
CC(C)N(CCNC(=O)C1CCC(=O)N1Cc1ccc(F)cc1)Cc1ccccc1 (centres undefined)	1.26 µM (active)	–
Cc1cc(OCCn2cc(/C(N)=N/O)c3ccccc32)ccc1Cl	3.98 µM (active)	–
COc1ccc(C(=O)NCc2cn3ccccc3n2)cc1	inactive	–
CCOC(=O)c1sc2nc(CC(=O)OC)nc(NCc3ccc(F)cc3)c2c1C	25.1 µM (active)	–
NCCC(=O)O	inactive	–
O=C(Oc1ccccc1)N1CCC2(CC1)CCN(c1ccccc1)CC2	inactive	–
CCOC(=O)NNC1CC(=O)N(c2ccc(OC)cc2)C1=O (centres undefined)	inactive	–
O=c1ccc(Oc2nc(N3CCOCC3)nc(N3CCOCC3)n2)n[nH]1	inactive	–
CC1=NN(c2ccccc2)C(=O)C1	inactive	–
CC(C)NC1(C(N)=O)CCN(Cc2ccccc2)CC1	0.631 µM (active)	–
Cc1cc(C)c(C#N)c(SCS(=O)c2ccc(C(C)(C)C)cc2)n1 (centres undefined)	inactive	–
CC12c3ccccc3C(c3ccccc31)C1C(=O)N(Cc3cccnc3)C(=O)C12 (centres undefined)	inactive	–
C#CCn1c(=O)c2c(ncn2C)n(C)c1=O	inactive	–
COc1ccc(CNc2ncncc2-c2ccccc2CN(C)C)c(OC)c1	2.51 µM (active)	–
COc1ccc(C(C(=O)NC2CCCC2)N(C(=O)c2snc(-c3ccc(F)cc3)c2N)c2ccc(F)cc2)cc1 (centres undefined)	inactive	–
O=C(Cn1nnc(-c2ccccc2)n1)OCc1ccccc1	inactive	–
COC(=O)c1sccc1NC(=O)c1cc(-c2ccc(C)cc2C)nc2ccccc12	inactive	–
COc1cc(/C=C(\C#N)C(=O)NCC2CCCO2)c([N+](=O)[O-])cc1OC (centres undefined)	inactive	–

SMILES	AC50	activity, negative = inhibition
CCCC(=O)N1CCN(c2ccc(NC(=O)c3sc4ccccc4c3Cl)cc2)CC1	inactive	–
NC(=O)CSc1nc2sc(-c3ccccc3)cc2c(=O)n1N	inactive	–
COC(=O)C1=C(CSc2nncn2C)NC(=O)NC1c1ccc(F)cc1 (centres undefined)	inactive	–
CCc1ccc(N2C(=O)c3ccc4c5c(ccc(c35)C2=O)CC4)cc1	inactive	–
Cc1ccc(-c2ccc(/C=N/N3C(=O)C4C5C=CC(C6CC56)C4C3=O)o2)c([N+](=O)[O-])c1 (centres undefined)	inactive	–
COc1cccc(/C(O)=C2/C(=O)C(=O)N(c3cc(C)on3)C2c2cccs2)c1 (centres undefined)	inactive	–
CN(C)CC(O)COc1cccc(OCC(O)CN(C)C)c1 (centres undefined)	inactive	–
CN1CCN(c2ncc3nc(-c4cc(F)cc(F)c4)c(=O)n(C4CC4)c3n2)CC1	inactive	–
CC[N+](CC)(CC)CCOc1cccc(OCC[N+](CC)(CC)CC)c1OCC[N+](CC)(CC)CC	inactive	–
O=C(Nc1cccc(C(F)(F)F)c1)c1n[nH]c(Cn2cncn2)n1	inactive	–
CCN1CCN(CCC(=O)Nc2cccc(OC)c2)CC1	inactive	–
O=S(=O)(c1ccccc1)N1CCC2(CCCN(Cc3ccncc3)C2)CC1	1 µM (active)	–
Cc1cccc(C)c1NC(=O)CN1CCN(CCCC(c2ccc(F)cc2)c2ccc(F)cc2)CC1	5.01 µM (active)	–
COC(=O)CNC(=O)/C=C/c1ccc(OC)cc1	inactive	–
COCCNC(=O)CSc1ncnc2sccc12	inactive	–
N#Cc1cccc(-c2nc3cnc(N4CCOCC4)nc3n(C3CC3)c2=O)c1	inactive	–
CN(C)C(=O)CN(c1ccc2c(c1)OCO2)S(C)(=O)=O	inactive	–
CN(C)c1ccc(-c2nc(N(C)Cc3ccco3)c3ccccc3n2)cc1	12.6 µM (active)	–
C=CCSc1nc2c(sc3nc(C)cc(C)c32)c(=O)[nH]1	inactive	–
CN(C)c1ccc(-c2ccc3ncnc(-n4ccnc4)c3c2)cc1	20 µM (active)	–
